Experimental data reported in PubChem BioAssay AID588855 (National Center for Advancing Translational Sciences (NCATS), 2011).
About 5,000 (1.2%) of roughly 410,000 compounds were called active. Roughly 13% stayed inconclusive and do not appear here. Calls come from the whole dose curve; as a rule, active = well fitted inhibition curve with a large enough effect; inconclusive = small, poorly fitted or top-dose-only effect; inactive = no such curve, though single readings can be large or run the other way. What follows is part of a selection rich in actives, with near analogues and random picks from the rest. Where a call stands in place of a potency, no number is given.

Experiment: qHTS for Inhibitors of TGF-b; note: nearly all actives have a fitted effect of over 65% in size
Settings: HepG2 CAGA-GFP TGF-b/SMAD3 reporter, GFP fluorescence, 18 h, TGF-beta stimulated, 500 pg/mL final; series mostly up to 46.1 µM
How it was run: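 Cell-based qHTS in HEPG2 carrying a CAGA-GFP Smad reporter; compounds added before 500 pg/mL final TGF-beta, 18 h incubation at 37 degrees C, GFP fluorescence quantified per cell by imaging cytometry.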
Potency is the fitted concentration of half-maximal effect.

Row | Structure (SMILES) | Potency
1 | C[C@]12c3[nH]c4ccc(Cl)cc4c3CCN1C(=O)[C@@H](CC(=O)NCCCn1ccnc1)C[C@@H]2C(=O)N1CCOCC1 | inactive
2 | COc1ccc(NC(=S)NC2CCS(=O)(=O)C2)cc1 (configuration not stated) | inactive
3 | CCOc1ccc(NC(=O)CN(Cc2ccccc2)S(=O)(=O)c2ccc(Cl)cc2)cc1 | inactive
4 | COc1cc(OC)c(NC(=O)N2CC3CCCN3c3ccccc32)cc1Cl (configuration not stated) | inactive
5 | Cc1nc(/N=C(\N)NC(=O)NC2CCCCC2)nc2ccccc12 | 12.6 µM (active)
6 | COC(=O)c1c(NC(=O)c2cc(=O)c3c(C)cc(C)cc3o2)sc2c1CCCC2 | inactive
7 | CCOCCc1nn2c(=O)cc(COC(=O)CNC(=O)c3ccc(C(C)(C)C)cc3)nc2s1 | inactive
8 | OC(CBr)CN1CCCCC1 (configuration not stated) | inactive
9 | COc1ccc(CCNC(=O)COC(=O)Cc2cc(OC)c(OC)c(OC)c2)cc1 | inactive
10 | O=C1NC(Nc2nc3ccccc3s2)(C(F)(F)F)C(=O)N1C1CCCCC1 (configuration not stated) | 7.94 µM (active)
11 | Cc1cc(-c2ccc(C)c(S(=O)(=O)N3c4ccccc4CC3C)c2)on1 (configuration not stated) | inactive
12 | CSc1ccc(C2c3c(oc4ccccc4c3=O)C(=O)N2CCCN2CCOCC2)cc1 (configuration not stated) | inactive
13 | CC(NC(=S)Nc1ccccc1)C1COc2ccccc2O1 (configuration not stated) | inactive
14 | Cc1cc(C)cc(NC(=O)CSc2nc(=O)n(CCN3CCOCC3)c3c2CCC3)c1 | inactive
15 | NC(=O)Nc1ccc(/C=C/c2ccnc3ccccc23)cc1 | inactive
16 | COc1ccc(-c2nc3sc(CCNC(=O)C(C)(C)C)c(C)n3n2)cc1 | inactive
17 | Cc1nn(CC(=O)NCCc2ccccc2)c(=O)c2c1sc1ccccc12 | inactive
18 | Cc1ccc(Cn2cnc3c(cnn3C(C)(C)C)c2=O)c(F)c1 | inactive
19 | COc1cc(C(=O)N2CCC(c3ccncc3)CC2)cc(OC)c1OC | inactive
20 | Cc1nn(C(C)C(=O)Nc2ccc(C(C)C)cc2)c(=O)c2c1sc1ccccc12 (configuration not stated) | inactive
21 | COCCNC(=O)c1ccc2c(c1)N=C(C)c1cc(C)ccc1S2 | 2 µM (active)
22 | Cc1ccc(-n2c3nc(=O)[nH]c(=O)c-3cc3c(Cl)cccc32)cc1 | inactive
23 | CCOc1c(Nc2cccc(Cl)c2)c(=O)c1=O | inactive
24 | Cc1ccc(CN2CCC(CNC(=O)c3cnn(-c4ccccc4Cl)c3C3CCN(C(=O)OC(C)(C)C)CC3)CC2)cc1 | 15.8 µM (active)
25 | Cc1ccc(C=O)cc1Cl | inactive
26 | CCOc1c2ccc(C(=O)NCc3ccc4c(c3)OCO4)cc2nn1C | inactive

Row | Structure (SMILES) | Potency
27 | CCN(CC)/[N+]([O-])=N/OCOC(=O)Cc1c(C)n(C(=O)c2ccc(Cl)cc2)c2ccc(OC)cc12 | inactive
28 | COc1ccc(OCCNS(=O)(=O)Cc2ccccc2)cc1 | inactive
29 | Cc1ccc(S(=O)(=O)N(CC(=O)Nc2ccc(Cl)cc2Cl)c2ccccc2C)cc1 | inactive
30 | Cc1ccc(Cl)cc1NC(=O)CSc1nccn1C | inactive
31 | Cc1ccc(-c2cn3c(n2)sc2cc(C(=O)NCc4cccs4)ccc23)c(C)c1 | inactive
32 | Cc1ccc(NC(=O)Nc2nnc(-c3ccncc3)s2)cc1 | 11.2 µM (active)
33 | O=S(=O)(NCc1ccccc1Br)c1ccccc1Br | inactive
34 | COc1cccc(CN2CCc3nc(SCC(=O)Nc4ccccc4)[nH]c(=O)c3C2)c1 | inactive
35 | COc1c(Cl)cc(Cl)cc1C(=O)Nc1cccc2cccnc12 | inactive
36 | Cc1onc(C(=O)Nc2ccc3c(c2)OCO3)c1[N+](=O)[O-] | inactive
37 | CC(C)c1ccc(NC(=O)c2cc(S(=O)(=O)N3CCc4ccccc4C3)ccc2F)cc1 | inactive
38 | CCC(=O)N1N=C(c2ccc(OC)cc2)CC1c1cn(-c2ccccc2)nc1-c1cccs1 (configuration not stated) | inactive
39 | CCCCN(CC)C(=O)c1c[nH]c2ccc(S(=O)(=O)Nc3cccc(OC)c3)cc2c1=O | inactive
40 | COc1ccccc1CNc1ccc(-c2nc(-c3ccccc3C)no2)cc1[N+](=O)[O-] | inactive
41 | CCOc1ccc(N(CC)S(=O)(=O)N2CCCC(C(=O)NCc3ccc(Cl)cc3)C2)cc1 (configuration not stated) | 17.8 µM (active)
42 | Cc1cc(Br)cn2c(Cc3ccccc3C(F)(F)F)c(C3CCCCC3)nc12 | inactive
43 | COc1c(O)ccc2c1CN1CCc3cc4c(cc3C1C2)OCO4 (configuration not stated) | 14.1 µM (active)
44 | Clc1cccc(Cc2c(-c3cccc(Cl)c3)nc3ccc(Cl)cn23)c1 | 10 µM (active)
45 | Cc1nc2sc(C)c(C)n2c(=O)c1S(=O)(=O)NCCc1ccc(Cl)cc1 | inactive
46 | Cc1ccc(Nc2ccccc2N)cc1 | inactive
47 | O=C1CC(c2ccc(F)cc2F)c2cc3c(cc2N1)OCO3 (configuration not stated) | inactive
48 | COc1cccc(CNC(=O)C(NS(=O)(=O)c2ccc3nc(C)sc3c2)C(C)C)c1 (configuration not stated) | inactive
49 | Cc1ccc(Cl)cc1NC(=O)NC1COc2ccccc2C1 (configuration not stated) | inactive
50 | CCc1nc2c(OCc3ccc(Cl)cc3Cl)cccn2c1N(C)C(=O)C(C)C | 12.6 µM (active)
51 | Cc1ccc2nc(/C(C#N)=C/c3ccccc3F)[nH]c2c1 | inactive
52 | CC(=O)Nc1cnc(-c2ccc(O)cc2C)cn1 | inactive

Row | Structure (SMILES) | Potency
53 | COc1ccc(CCNC(=O)c2cn(C)c3ccc(S(=O)(=O)N(C)C4CCCCC4)cc3c2=O)cc1OC | inactive
54 | O=S(=O)([N-]c1nc2ccccc2nc1-[n+]1ccc(Cc2ccccc2)cc1)c1ccc(Br)s1 | 2.82 µM (active)
55 | CN1c2ccc(Cl)cc2-c2nc(SCC(=O)Nc3cc(F)ccc3F)ncc2S1(=O)=O | inactive
56 | O=C(CSc1nc2c(c(=O)[nH]1)CN(Cc1ccc3c(c1)OCO3)CC2)Nc1cc(F)ccc1F | inactive
57 | COc1ccccc1OCCNC(=O)c1cc([N+](=O)[O-])cc([N+](=O)[O-])c1 | inactive
58 | O=C(Cc1ccc(Cl)cc1)c1ccccc1 | inactive
59 | CCn1c(=O)c(=O)n(CC)c2cc(S(=O)(=O)N3CCc4ccccc43)ccc21 | inactive
60 | COc1ccc(N(C)C(=O)CCS(=O)(=O)c2cccc3nsnc23)cc1 | inactive
61 | O=C1c2ccccc2C(=O)N1c1ccc(S(=O)(=O)N2CCOCC2)c2ccccc12 | inactive
62 | Cc1cccc(NC(=O)CCn2c(=O)oc3ccccc32)c1 | inactive
63 | CC(C)S(=O)(=O)c1oc(-c2ccc(F)cc2)nc1S(=O)(=O)c1ccc(F)cc1 | 1.26 µM (active)
64 | COc1ccc(-n2c(SC)nc3sc4c(c3c2=O)CCN(C(C)=O)C4)cc1 | inactive
65 | Cn1c(NCc2cccnc2)nc2cc(-c3ccc(F)cc3)sc2c1=O | inactive
66 | COc1ccc(-c2cc(NC=O)c3ncc(-c4cccc(C(=O)N(C)C)c4)n3c2)c(OC)c1 | inactive
67 | COC(=O)c1cc(Oc2ccc(S(=O)(=O)N3CCOCC3)cc2[N+](=O)[O-])cc(C(=O)OC)c1 | inactive
68 | COc1ccc(CS(=O)/C(Cl)=C(/Cl)C(=O)Nc2ccc(OC)nc2)cc1 (configuration not stated) | 3.16 µM (active)
69 | COc1cc(OC)c(OC)cc1/C=C1\C=Cc2ccccc21 | inactive
70 | Cc1ccc2nc(COc3ccc(NC(=O)COc4ccccc4F)cc3)cc(=O)n2c1 | inactive
71 | Cc1oc2cc(Br)c(O)c(Br)c2c1C(=O)c1ccccc1 | inactive
72 | CC(=O)Nc1ccc2nc(SCCOc3cc(C)cc(C)c3)sc2c1 | inactive
73 | Cc1ccc2c(=O)cc(C(=O)Nc3sc4c(c3C(=O)NCc3cccnc3)CCCC4)oc2c1 | inactive
74 | Cc1cc(C)cc(NC(=O)Cc2csc(C)n2)c1 | inactive
75 | CCOc1ccc2nc(N(CCCN(C)C)C(=O)c3ccc(C(=O)c4ccccc4)cc3)sc2c1 | 22.4 µM (active)
76 | COc1cccc(N2CC(NC(=O)/C=C\c3ccccc3)CC2=O)c1 (configuration not stated) | inactive
77 | O=C(Cc1ccc(Cl)cc1)Nc1ccc2nn(-c3ccc(Cl)cc3)nc2c1 | inactive
78 | CCOc1ccc(NC(=O)c2c(NC(=O)Cc3ccccc3)sc3c2CCCCC3)cc1 | inactive

Row | Structure (SMILES) | Potency
79 | CN(C)C(=O)c1cccc(-c2cnc3sc(NCc4ccc5c(c4)OCO5)nn23)c1 | 10 µM (active)
80 | Cc1cc(C)cc(OC(C)C(=O)Nc2nc3c(s2)CCCC3)c1 (configuration not stated) | inactive
81 | Cc1ccc(N2CC(NC(=O)Cc3cccs3)CC2=O)cc1 (configuration not stated) | inactive
82 | COc1ccc(-c2cc(NC=O)c3ncc(-c4ccccc4)n3c2)cc1OC | inactive
83 | COC(=O)N/N=C/c1cn(CCCOc2ccc(C)cc2)c2ccccc12 | 14.1 µM (active)
84 | CCCCCCCCn1c2c(c(=N)c3c1CCC3)CCCC2 | 8.91 µM (active)
85 | Cc1ccccc1-c1n[nH]c(=S)n1/N=C/c1ccc(-c2ccccc2Br)o1 | inactive
86 | Cc1nnsc1C(=O)N/N=C/c1cccc(C(F)(F)F)c1 | inactive
87 | CC(C)Oc1ccc(NC(=O)c2cc3ccccc3o2)cc1 | inactive
88 | CCc1nc2c(OCc3cccc(OC)c3)cccn2c1N(C)C(=O)C(C)C | inactive
89 | C[C@@H]1C(c2ccc(F)cc2)=NN(c2ccc(Br)cc2)[C@H]1C(=O)N1CCOC1=O | 14.1 µM (active)
90 | Cc1ccccc1CNC(=O)c1ccc(NC(=O)N2CCCCc3ccccc32)cc1 | inactive
91 | COc1c(Cl)cc(C(=O)N(Cc2ccccc2F)C2CCS(=O)(=O)C2)cc1Cl (configuration not stated) | inactive
92 | Cc1ccc(NC(=O)C2CCCN2S(=O)(=O)c2cccc3cccnc23)c(C)c1 (configuration not stated) | inactive
93 | SCc1nc2ccc(Cl)cc2[nH]1 | inactive
94 | Cc1nnc(SCC(=O)NCc2ccccc2Cl)c2nn(-c3ccccc3)c(C)c12 | inactive
95 | COc1cccc2sc(N(CCCN(C)C)C(=O)CCS(=O)(=O)c3ccccc3)nc12 | 1.12 µM (active)
96 | CCCOc1cccc(C(=O)Nc2cccc(NC(=O)c3ccc(C(C)(C)C)cc3)c2)c1 | inactive
97 | COC(c1ccccc1)(c1ccccc1)C(Oc1nc(C)cc(C)n1)C(=O)O (configuration not stated) | inactive
98 | O=C(COC(=O)c1ccc([N+](=O)[O-])o1)NC12CC3CC(CC(C3)C1)C2 | inactive
99 | Cc1ccc(C(=O)N/C(=C\c2cccs2)C(=O)NCCc2ccccn2)cc1C | inactive
100 | Cc1cc(C)cc(NC(=S)NCCc2c[nH]c3ccccc23)c1 | inactive
101 | Cc1ccc(-c2cn3c(n2)sc2cc(C(=O)NCCCc4ccccc4)ccc23)cc1 | inactive
102 | Cc1ccc(S(=O)(=O)N2CCN(CC(=O)N/N=C/c3ccc(Br)s3)CC2)cc1 | inactive
